Data published in PubChem BioAssay AID1159580 (chemical genetic matrix, 2015).
Among all 5,500 compounds or so, about 2,000 (36%) were called active. Another 18% or so got no clear call; they are omitted. No stated cut-off is given here; in the data, active means normalized growth mostly below about 0.91 (no sharp cut-off); inconclusive means no clear call, values can overlap the other calls; inactive means mostly above about 0.92. The list shows a part of the results.

Experiment: chemical genetic growth profiling, strain panel (AID 1159580);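 further: tested at 20 µM; growth read once vehicle control cultures reached saturation at 30 °C; 1 = growth at the plate median or of vehicle wells; lower values mean less growth of the strain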
Conditions: S. cerevisiae deletion strains, growth OD

Measured: normalized growth

CC(C)c1cccc(O)c(=O)c1
active: locus YAL021C, strain ccr4, hits give low values 0.0678 | locus YAL026C, strain drs2, hits give low values 0.0622 | locus YAL030W, strain snc1, hits give low values 0.0616 | locus YBL061C, strain skt5, hits give low values 0.0689 | locus YBR009C, strain hhf1, hits give low values 0.0635 | locus YBR023C, strain chs3, hits give low values 0.0691 | locus YBR171W, strain sec66, hits give low values 0.0935 | locus YBR231C, strain swc5, hits give low values 0.0694 | locus YBR279W, strain paf1, hits give low values 0.0689 | locus YCL011C, strain gbp2, hits give low values 0.0593 | locus YCL016C, strain dcc1, hits give low values 0.0739 | locus YCL069W, strain vba3, hits give low values 0.0926 | locus YCR088W, strain abp1, hits give low values 0.0649 | locus YDL005C, strain med2, hits give low values 0.0881 | locus YDL040C, strain nat1, hits give low values 0.0703 | locus YDR001C, strain nth1, hits give low values 0.0642 | locus YDR069C, strain doa4, hits give low values 0.0633 | locus YDR137W, strain rgp1, hits give low values 0.0985 | locus YDR159W, strain sac3, hits give low values 0.0917 | locus YDR195W, strain ref2 0.166 | locus YDR297W, strain sur2, hits give low values 0.0622 | locus YDR334W, strain swr1, hits give low values 0.0664 | locus YDR335W, strain msn5, hits give low values 0.0638 | locus YDR392W, strain spt3, hits give low values 0.0887 | locus YEL003W, strain gim4, hits give low values 0.0581 | locus YEL037C, strain rad23, hits give low values 0.0615 | locus YEL061C, strain CIN8 (second series), hits give low values 0.0653 | locus YER015W, strain faa2, hits give low values 0.0615 | locus YER016W, strain bim1, hits give low values 0.067 | locus YER111C, strain swi4, hits give low values 0.0815 | locus YER155C, strain BEM2 (second series), hits give low values 0.0927 | locus YFR010W, strain ubp6, hits give low values 0.072 | locus YGL167C, strain pmr1, hits give low values 0.091 | locus YGL173C, strain kem1, hits give low values 0.0718 | locus YGL227W, strain vid30, hits give low values 0.0687 | locus YGL240W, strain doc1, hits give low values 0.0871 | locus YGL253W, strain hxk2, hits give low values 0.0611 | locus YHR013C, strain ard1, hits give low values 0.113 | locus YHR027C, strain rpn1, hits give low values 0.0609 | locus YHR030C, strain SLT2, hits give low values 0.126 | locus YHR079C, strain IRE1, hits give low values 0.146 | locus YHR142W, strain chs7, hits give low values 0.0743 | locus YJL092W, strain hpr5, hits give low values 0.0677 | locus YJL095W, strain BCK1 (second series), hits give low values 0.0581 | locus YJL095W, strain BCK1, hits give low values 0.145 | locus YJL115W, strain asf1, hits give low values 0.0902 | locus YJL129C, strain trk1, hits give low values 0.0856 | locus YJL154C, strain vps35, hits give low values 0.0621 | locus YJL164C, strain tpk1, hits give low values 0.0686 | locus YJL166W, strain qcr8, hits give low values 0.0625 | locus YJR066W, strain TOR1, hits give low values 0.0572 | locus YKL160W, strain elf1, hits give low values 0.0788 | locus YKR026C, strain gcn3, hits give low values 0.0743 | locus YKR091W, strain srl3, hits give low values 0.0697 | locus YLL001W, strain dnm1, hits give low values 0.0706 | locus YLL026W, hits give low values 0.0634 | locus YLL041C, strain sdh2, hits give low values 0.0616 | locus YLR027C, strain aat2, hits give low values 0.0581 | locus YLR113W, strain HOG1, hits give low values 0.217 | locus YLR221C, strain rsa3, hits give low values 0.059 | locus YLR258W, strain gsy2, hits give low values 0.0639 | locus YLR262C, strain YPT6 (second series), hits give low values 0.0819 | locus YLR320W, strain mms22, hits give low values 0.0828 | locus YLR342W, strain FKS1, hits give low values 0.0743 | locus YLR357W, strain rsc2, hits give low values 0.136 | locus YLR370C, strain arc18, hits give low values 0.0652 | locus YLR384C, strain iki3, hits give low values 0.0711 | locus YML120C, strain ndi1, hits give low values 0.0618 | locus YMR058W, strain fet3, hits give low values 0.0629 | locus YMR125W, strain sto1, hits give low values 0.0871 | locus YMR129W, hits give low values 0.0613 | locus YMR205C, strain PFK2, hits give low values 0.091 | locus YMR231W, strain pep5, hits give low values 0.0803 | locus YNL071W, strain lat1, hits give low values 0.0663 | locus YNL183C, strain NPR1, hits give low values 0.0186 | locus YNL209W, strain ssb2, hits give low values 0.0585 | locus YNL248C, strain rpa49, hits give low values 0.0753 | locus YNL322C, strain KRE1 (second series), hits give low values 0.068 | locus YNR049C, strain mso1, hits give low values 0.0605 | locus YOR001W, strain rrp6, hits give low values 0.0684 | locus YOR070C, strain gyp1, hits give low values 0.123 | locus YOR080W, strain dia2, hits give low values 0.0682 | locus YOR083W, strain WHI5, hits give low values 0.0692 | locus YOR106W, strain vam3, hits give low values 0.0676 | locus YOR231W, strain MKK1, hits give low values 0.134 | locus YOR265W, strain rbl2, hits give low values 0.0639 | locus YOR270C, strain vph1, hits give low values 0.101 | locus YOR290C, strain snf2, hits give low values 0.0651 | locus YPL051W, strain arl3, hits give low values 0.0708 | locus YPL078C, strain atp4, hits give low values 0.0754 | locus YPL106C, strain sse1, hits give low values 0.111 | locus YPL240C, strain hsp82, hits give low values 0.0667 | locus YPL256C, strain CLN2, hits give low values 0.121
